In PubChem BioAssay (Tox21):
Where “and” joins values, the source holds several entries; their conditions need not be identical. Equal entries are not always repeated. Results filed as inconclusive are left out. A number with no mark means an inactive call. Calls of active or inactive are those of the source. Calls come from the whole dose curve.

experiment: qHTS assay for small molecule agonists of the p53 signaling pathway - cell viability (AID 651633); conditions: p53RE-bla HCT-116 viability, ATP luminescence, 16 h; series mostly up to 83.3 µM; activity change, negative = cytotoxicity: at the top concentration; note: nearly all actives have a fitted effect of over 30% in size;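 for activity change, negative = cytotoxicity: p53RE-bla HCT reporter cells with a stable beta-lactamase p53 reporter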
Procedure, shortened: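 Viability counter-read: CellTiter-Glo luminescence (30 min, room temperature) in the same p53RE-bla plates. These plates had been exposed to compounds for 16 h at 37 C.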
% is set by controls: 0 for no effect and ±100 for the full control effect; potency is the fitted concentration of half-maximal effect.

Q: With CCN(CC)c1ccc(N)cc1 as the molecule, how does the “activity change, negative = cytotoxicity” value read?
A: -19.2% [at 95.3 µM]

Q: With CCN=C1C=CC(=C(c2ccc(N(CC)CC)cc2)c2ccc(N(CC)CC)cc2)c2ccccc21 as the molecule, how does the Potency read?
A: 30.5 µM (active)

Q: With S=C(SSSSSSC(=S)N1CCCCC1)N1CCCCC1 as the molecule, how does the “activity change, negative = cytotoxicity” value read?
A: -4.99% [at 39.1 µM]

Q: With Cc1cc2c(C(C)C)c(O)c(O)c(C=O)c2c(O)c1-c1c(C)cc2c(C(C)C)c(O)c(O)c(C=O)c2c1O as the molecule, how does the Potency read?
A: 8.41 µM (active)

Q: With O=Nc1ccc(NO)cc1 as the molecule, how does the “activity change, negative = cytotoxicity” value read?
A: 31.1% [at 95.3 µM]

Q: For c1cc2c3c(c1)ccc1cccc(c13)C2, which “activity change, negative = cytotoxicity” value is on record?
A: -25.2% [at 95.3 µM]

Q: Which Potency does the source give for O=C1C=CC(=O)N1c1ccccc1 here?
A: 48.6 µM (active)

Q: With NCCCCCCNCCCCCCN as the molecule, how does the “activity change, negative = cytotoxicity” value read?
A: 8.09%

Q: For Cc1cccc(C)c1NC(=O)CN1CCN(CCCC(c2ccc(F)cc2)c2ccc(F)cc2)CC1, which “activity change, negative = cytotoxicity” value is on record?
A: -12.1% [at 39.1 µM]

Q: With C[C@]12CC[C@H]3C(=CCc4cc(O)ccc43)[C@@H]1CCC2=O as the molecule, how does the “activity change, negative = cytotoxicity” value read?
A: -10.7%

Q: For COc1cc(C(=O)NS(=O)(=O)c2ccccc2C)ccc1Cc1cn(C)c2ccc(NC(=O)OC3CCCC3)cc12, which Potency is on record?
A: 5.96 µM (active)

Q: Which “activity change, negative = cytotoxicity” value does the source give for Cc1c(C)n(Cc2ccccc2)c2ccc(C(=O)OCCN(C)C)cc12 here?
A: -15.6%

Q: With Cc1cc(Nc2ccc(O)cc2)ccc1N as the molecule, how does the “activity change, negative = cytotoxicity” value read?
A: -16.9%

Q: Which Potency does the source give for CC(NCCC(c1ccccc1)c1ccccc1)c1ccccc1 (stereo not given) here?
A: 29.8 µM (active)

Q: With SCCCCCCCCS as the molecule, how does the “activity change, negative = cytotoxicity” value read?
A: 13.8%

Q: Which Potency does the source give for CC(C)(C)c1cc(/C=C2\SC(=N)NC2=O)cc(C(C)(C)C)c1O here?
A: 68.6 µM (active)

Q: Which “activity change, negative = cytotoxicity” value does the source give for CC(CN(C)C)CN1c2ccccc2CCc2ccccc21 (stereo not given) here?
A: 16.7% [at 39.1 µM]

Q: With CCN(CC)CCCN(c1ccccc1)C1Cc2ccccc2C1 as the molecule, how does the Potency read?
A: 13.3 µM (active)

Q: Which Potency does the source give for CN1CCN(C2Cc3ccccc3Sc3ccc(Cl)cc32)CC1 (stereo not given) here?
A: 29.8 µM (active)

Q: With CCO[Si](CCCSSSSCCC[Si](OCC)(OCC)OCC)(OCC)OCC as the molecule, how does the “activity change, negative = cytotoxicity” value read?
A: -22.3%

experiment: qHTS assay for small molecules that induce genotoxicity in human embryonic kidney cells expressing luciferase-tagged ATAD5 - cell viability (AID 651634); conditions: HEK293T ATAD5-luc cells viability, CellTiter-Fluor, 15.5 h; series mostly up to 83.3 µM; activity, negative = cytotoxicity: at the top concentration; note: nearly all actives have a fitted effect of over 25% in size
Procedure, shortened: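 Here HEK293T cells with the ATAD5 luciferase reporter are incubated with test compounds for 15.5 hr, and cytotoxicity is then gauged by measuring protease activity in live cells using fluorescence.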

Q: Which Potency does the source give for CCN=C1C=CC(=C(c2ccc(N(CC)CC)cc2)c2ccc(N(CC)CC)cc2)c2ccccc21 here?
A: 34.2 µM (active)

Q: For Cc1cc2c(C(C)C)c(O)c(O)c(C=O)c2c(O)c1-c1c(C)cc2c(C(C)C)c(O)c(O)c(C=O)c2c1O, which Potency is on record?
A: 13.3 µM (active)

Q: For NC(=O)C(=O)N/N=C/c1ccc([N+](=O)[O-])o1, which “activity, negative = cytotoxicity” value is on record?
A: 14.4%

Q: Which “activity, negative = cytotoxicity” value does the source give for O=Nc1ccc(NO)cc1 here?
A: 6.26% [at 95.3 µM]

Q: With CCCCCCC(C)OC(=O)COc1nc(F)c(Cl)c(N)c1Cl (stereo not given) as the molecule, how does the “activity, negative = cytotoxicity” value read?
A: 7.4%

Q: Which “activity, negative = cytotoxicity” value does the source give for c1cc2c3c(c1)ccc1cccc(c13)C2 here?
A: 11.3% [at 95.3 µM]

Q: With NCCCCCCNCCCCCCN as the molecule, how does the “activity, negative = cytotoxicity” value read?
A: 11.1%

Q: With Cc1cccc(C)c1NC(=O)CN1CCN(CCCC(c2ccc(F)cc2)c2ccc(F)cc2)CC1 as the molecule, how does the “activity, negative = cytotoxicity” value read?
A: -17% [at 39.1 µM]

Q: With C=CC(=O)OCCOCC(CC)(COCCOC(=O)C=C)COCCOC(=O)C=C as the molecule, how does the Potency read?
A: 80.2 µM (active)

Q: With CC(=O)Nc1ccc(O)cc1 as the molecule, how does the Potency read?
A: inactive

Q: For COc1cc(C(=O)NS(=O)(=O)c2ccccc2C)ccc1Cc1cn(C)c2ccc(NC(=O)OC3CCCC3)cc12, which “activity, negative = cytotoxicity” value is on record?
A: -22%

Q: With Cc1c(C)n(Cc2ccccc2)c2ccc(C(=O)OCCN(C)C)cc12 as the molecule, how does the “activity, negative = cytotoxicity” value read?
A: -3.96%

Q: For CN(C)c1ccc(N=Nc2ccccc2C(=O)O)cc1, which Potency is on record?
A: 54.5 µM (active)

Q: For Cc1cc(Nc2ccc(O)cc2)ccc1N, which Potency is on record?
A: 27.2 µM (active)

Q: With Oc1ccc(-c2ccc(O)cc2)cc1 as the molecule, how does the “activity, negative = cytotoxicity” value read?
A: -23.6% [at 95.3 µM]

Q: Which “activity, negative = cytotoxicity” value does the source give for CC(CN(C)C)CN1c2ccccc2CCc2ccccc21 (stereo not given) here?
A: 6.73% [at 39.1 µM]

Q: With CN(C)CCCN1c2ccccc2CCc2ccccc21 as the molecule, how does the Potency read?
A: inactive

Q: Which Potency does the source give for CC(=O)OC(OC(C)=O)c1ccc([N+](=O)[O-])o1 here?
A: 62.2 µM (active)

Q: For CCN(CC)CCCN(c1ccccc1)C1Cc2ccccc2C1, which Potency is on record?
A: 23.7 µM (active)

Q: For CSc1ccc2c(c1)N(CCC1CCCCN1C)c1ccccc1S2 (stereo not given), which Potency is on record?
A: 29.8 µM (active) and 68.3 µM (active)

Q: For CCCCOc1ccc(C(=O)CCN2CCCCC2)cc1, which “activity, negative = cytotoxicity” value is on record?
A: -11.3% [at 39.1 µM]

Q: For CN1CCN(C2Cc3ccccc3Sc3ccc(Cl)cc32)CC1 (stereo not given), which “activity, negative = cytotoxicity” value is on record?
A: -26.2%

Q: With CCO[Si](CCCSSSSCCC[Si](OCC)(OCC)OCC)(OCC)OCC as the molecule, how does the “activity, negative = cytotoxicity” value read?
A: -15.6%

experiment: qHTS assay for small molecule disruptors of the mitochondrial membrane potential - cell viability (AID 720634); conditions: HepG2 viability, ATP luminescence (CellTiter-Glo), 1 h; series mostly up to 83.2 µM; activity change, negative = cytotoxicity: at the top concentration; note: nearly all actives have a fitted effect of over 20% in size;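 for activity change, negative = cytotoxicity: human HepG2 liver cancer cells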
Procedure, shortened: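 Viability of HepG2 cells is scored from ATP content by luminescence; cells are exposed to compound for 1 hr at 37 C and 5% CO2, then dosed with m-MPI dye before the CellTiter-Glo reagent.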

Q: Which “activity change, negative = cytotoxicity” value does the source give for S=C(SSSSSSC(=S)N1CCCCC1)N1CCCCC1 here?
A: 3.32% [at 39.1 µM]

Q: Which “activity change, negative = cytotoxicity” value does the source give for Cc1cc2c(C(C)C)c(O)c(O)c(C=O)c2c(O)c1-c1c(C)cc2c(C(C)C)c(O)c(O)c(C=O)c2c1O here?
A: -16.6%

Q: Which “activity change, negative = cytotoxicity” value does the source give for Cc1c(-c2ccc(O)cc2)n(Cc2ccc(OCCN3CCCCCC3)cc2)c2ccc(O)cc12 here?
A: -2.5%

Q: With O=Nc1ccc(NO)cc1 as the molecule, how does the “activity change, negative = cytotoxicity” value read?
A: 3.77% [at 95.3 µM]

Q: For CN1[C@@H]2CC[C@H]1CC(OC(=O)C(CO)c1ccccc1)C2 (stereo not given in full), which Potency is on record?
A: inactive

Q: For NCCCCCCNCCCCCCN, which “activity change, negative = cytotoxicity” value is on record?
A: 4.38%

Q: For CC1=C(/C=C/C(C)=C/C=C/C(C)=C\C=O)C(C)(C)CCC1, which “activity change, negative = cytotoxicity” value is on record?
A: -6.75%

Q: Which “activity change, negative = cytotoxicity” value does the source give for Cc1cccc(C)c1NC(=O)CN1CCN(CCCC(c2ccc(F)cc2)c2ccc(F)cc2)CC1 here?
A: 1.89% [at 39.1 µM]

Q: For C=CC(=O)OCCOCC(CC)(COCCOC(=O)C=C)COCCOC(=O)C=C, which “activity change, negative = cytotoxicity” value is on record?
A: 18.2% [at 95.3 µM]

Q: For CC(=O)Nc1ccc(O)cc1, which Potency is on record?
A: inactive

Q: For COc1cc(C(=O)NS(=O)(=O)c2ccccc2C)ccc1Cc1cn(C)c2ccc(NC(=O)OC3CCCC3)cc12, which “activity change, negative = cytotoxicity” value is on record?
A: -8.79%

Q: Which “activity change, negative = cytotoxicity” value does the source give for Cc1c(C)n(Cc2ccccc2)c2ccc(C(=O)OCCN(C)C)cc12 here?
A: 12.8%

Q: With CN(C)c1ccc(N=Nc2ccccc2C(=O)O)cc1 as the molecule, how does the “activity change, negative = cytotoxicity” value read?
A: 5.69%

Q: Which “activity change, negative = cytotoxicity” value does the source give for CC(NCCC(c1ccccc1)c1ccccc1)c1ccccc1 (stereo not given) here?
A: -11.8%

Q: Which “activity change, negative = cytotoxicity” value does the source give for SCCCCCCCCS here?
A: 10.4%

Q: With CC(C)(C)c1cc(/C=C2\SC(=N)NC2=O)cc(C(C)(C)C)c1O as the molecule, how does the “activity change, negative = cytotoxicity” value read?
A: 25.5%

Q: With Oc1ccc(-c2ccc(O)cc2)cc1 as the molecule, how does the “activity change, negative = cytotoxicity” value read?
A: 12% [at 95.3 µM]

Q: With CC(CN(C)C)CN1c2ccccc2CCc2ccccc21 (stereo not given) as the molecule, how does the “activity change, negative = cytotoxicity” value read?
A: 3.02% [at 39.1 µM]

Q: With CN(C)CCCN1c2ccccc2CCc2ccccc21 as the molecule, how does the Potency read?
A: inactive

Q: Which “activity change, negative = cytotoxicity” value does the source give for CN1[C@@H]2CC[C@@H]1CC(OC(=O)C(CO)c1ccccc1)C2 (stereo not given in full) here?
A: 15.3%

Q: For CCN(CC)CCCN(c1ccccc1)C1Cc2ccccc2C1, which Potency is on record?
A: 29.8 µM (active)

Q: Which “activity change, negative = cytotoxicity” value does the source give for CNCC[C@H](Oc1cccc2ccccc12)c1cccs1 here?
A: -1.79%

Q: Which “activity change, negative = cytotoxicity” value does the source give for Clc1ccc(C(Cn2ccnc2)OCc2ccsc2Cl)c(Cl)c1 (stereo not given) here?
A: -16.6%

Q: Which “activity change, negative = cytotoxicity” value does the source give for C=C(c1ccc(C(=O)O)cc1)c1cc2c(cc1C)C(C)(C)CCC2(C)C here?
A: -4.34%

Q: For CCCCOc1ccc(C(=O)CCN2CCCCC2)cc1, which “activity change, negative = cytotoxicity” value is on record?
A: 38.8% [at 39.1 µM]

Q: Which “activity change, negative = cytotoxicity” value does the source give for CN1CCN(C2Cc3ccccc3Sc3ccc(Cl)cc32)CC1 (stereo not given) here?
A: 6.24%

Q: For CCO[Si](CCCSSSSCCC[Si](OCC)(OCC)OCC)(OCC)OCC, which “activity change, negative = cytotoxicity” value is on record?
A: -6.69%
